tim23-1 inh = inhibits growth of tim23-1 mutant yeast | AID 463212 | inhibition, % at 20 µM | 1.3% of 330,000 active | S. cerevisiae tim23-1 growth, BacTiter-Glo luminescence, 24 h;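 active means growth inhibition of the mutant yeast at or above 50%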;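 further: temperature-sensitive mutant grown at 25 °C; plate controls were DMSO-treated mutant yeast for no effect and medium wells lacking yeast for full effect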
tim10-1 inh = inhibits growth of tim10-1 mutant yeast | S. cerevisiae tim10-1 ts strain growth, BacTiter-Glo, 24 h | inhibition, % at 20 µM | 2.2% of 330,000 active | AID 463190;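 active means inhibition of at least 40%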;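 further: mutant grown at 25 °C; 0% = DMSO wells with yeast and 100% = wells holding no yeast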
SKKanGAS inh = blocks kanamycin growth of S. pyogenes SKKanGAS strain; BacTiter-Glo, 6 h; inhibition, % at 7.5 µM; 1.3% of 300,000 active; AID 1662;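 active means mean replicate score, as percent of positive control median, at least 50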;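 further: strain carries kanamycin resistance gene driven by streptokinase promoter and grows in 40 µg/ml kanamycin; loss of luminescence reflects streptokinase promoter inhibition or plain growth inhibition; 0% = median of DMSO wells and 100% = positive control at its reference dose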
NLRP3 yeast inh = inhibitors of NALP3 inflammasome in yeast; Yeast reconstituted NLRP3/ASC/caspase-1, beta-gal luminescence, 24 h; inhibition, % at 10 µM; 0.39% of 330,000 active; AID 2825;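 active means inhibition of 50% or more; inactive means inhibition below 50%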;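 further: plate controls were induced DMSO wells for no effect and uninduced yeast grown without galactose for full effect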
NALP1 yeast inh = NALP1 inhibition. S. cerevisiae NALP1/ASC/caspase-1 growth, X-gal OD620, 72 h. inhibition, % at 10 µM. 0.61% of 280,000 active. AID 2071; in the data active means inhibition mostly above about 24%, no sharp cut-off; inactive means mostly below about 32%
TIM10 inh = inhibits growth of TIM10 yeast strain; S. cerevisiae TIM10 strain growth, BacTiter-Glo luminescence, 24 h; 1.4% of 330,000 active; inhibition, % at 10 µM; AID 463195;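 active means inhibition of 40% or more at the single tested concentration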;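 further: wild-type TIM10 isogenic control strain grown at permissive 25 °C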
tim10-1 confirm = tim10-1 yeast growth inhibition, confirmed. shares compounds with tim10-1 inh. S. cerevisiae tim10-1 ts strain growth, BacTiter-Glo, 24 h. inhibition, % at 20 µM. 56% of 7,400 active;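 active means inhibition of yeast growth at or above a set limit in either of two repeat tests at 20 µM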;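 further: tim10-1 mutant grown at permissive 25 °C to find synthetic lethal compounds; 0% = DMSO yeast wells and 100% = medium wells without yeast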
An asterisk follows results filed as active; nt = not tested or not shown. Hits are enriched below; roughly 4.9% of the tested compounds scored in any of these assays.

SMILES | tim23-1 inh | tim10-1 inh | SKKanGAS inh | NLRP3 yeast inh | NALP1 yeast inh | TIM10 inh | tim10-1 confirm
COc1cc(/C=N/O)cc(Br)c1OC | 8 | 8 | 0 | 8 | 32 | -24 | nt
Cc1ccc(-c2nc(-c3cccnc3)no2)cc1 | 19 | 24 | -1 | 27 | 14 | 19 | nt
O=C(CSc1nc2nc3c(cc2c(=O)n1-c1ccccc1)CCCC3)Nc1cccc2ccccc12 | 12 | 43* | 21 | 0 | 26 | 1 | 9
Cc1ccc(Nc2c(-c3ccccc3O)nc3cnccn23)cc1 | 47 | 40* | 9 | 21 | 3 | 14 | 27
O=C1CC(N2CCC(Cc3ccccc3)CC2)C(=O)N1CCc1ccccc1 (stereo not given) | 37 | 46* | 0 | 15 | 14 | 32 | 4
COc1ccc(NC(=O)c2nn(C34CC5CC(CC(C5)C3)C4)cc2[N+](=O)[O-])cc1 | 19 | 5 | 8 | 12 | -10 | 18 | nt
CCOC(=O)C1CCCN(C(=O)/C=C/c2ccc(Cl)cc2)C1 (stereo not given) | 19 | 41* | -3 | 2 | -29 | -14 | 18
O=C(CNC(=O)C1CCCCC1)OC(C(=O)c1ccccc1)c1ccccc1 (stereo not given) | 14 | 18 | nt | -58 | nt | 18 | nt
C=C1CCN([C@H](C(=O)OCc2cccc(C)c2)C(C)C)S(=O)(=O)c2ccccc21 | 19 | 44* | 21 | -3 | -5 | 8 | 8
Cc1ccccc1Nc1nc(N)nc(COC(=O)/C=C/c2ccco2)n1 | 14 | 8 | -18 | 35 | -7 | -15 | nt
O=[N+]([O-])c1ccc(NC(=S)N2CCc3ccccc3C2)cc1 | 44 | 41* | 15 | 14 | 32 | 35 | 29
Fc1cccc(NC(=S)NC2CCCCCCC2)c1 | 46 | 50* | nt | 20 | 17 | 32 | 27
CCCCN(C)CCCNC(=O)C1CCC(CNS(=O)(=O)c2c(C)cc(C)cc2C)CC1 (stereo not given) | 7 | 9 | -4 | 19 | 12 | 7 | nt
O=C(Nc1cccc2cccnc12)c1ccc(Cl)cc1 | 24 | 10 | 0 | -10 | 16 | 16 | nt
Cc1ccc(Cl)cc1N1CCN(C(=O)c2ccc(CS(=O)Cc3ccc(Cl)cc3)o2)CC1 (stereo not given) | 3 | 45* | 4 | 1 | 7 | 2 | -20
COc1ccc2c(c1)C(=O)N(c1ccccc1C)C(=O)C2(C)C | 32 | 47* | -7 | 32 | -6 | 33 | 30
O=C(Cn1c(CO)nc2ccccc21)NC1CCCCCC1 | 7 | 10 | -3 | 7 | 7 | 10 | nt
Cc1ccc(-n2nc3c(N4CCC(C(=O)NCCc5cccs5)CC4)nnc(C)c3c2C)cc1 | 5 | 4 | 2 | 1 | 29 | 5 | nt
CCOC(=O)c1c(CSc2ccc(C)cc2)n(C)c2cc(Br)c(O)c(CN(C)C)c12 | 36 | 41* | 16 | 18 | 17 | 37 | 44*
COC(=O)C1=C(C)N(c2cccc(C(C)=O)c2)C(=O)C1 | 7 | 19 | -3 | 3 | nt | 6 | nt
CCc1nc2c(c(=O)[nH]1)C1(CCCC1)Cc1ccccc1-2 | 18 | 8 | -3 | 0 | 19 | 11 | nt
COc1ccc(CN2CCNC(=O)C2CC(=O)NCC(C)(C)N2CCOCC2)cc1C (stereo not given) | 7 | -12 | -3 | 6 | 34 | -3 | nt
COc1ccccc1/C=C/C(=O)NC(=S)N1CCN(C)CC1 | -4 | 11 | nt | 11 | 2 | -4 | nt
S=c1nc(C2CCCCC2)n(-c2ccccc2)[nH]1 | 30 | 44* | -2 | -20 | 5 | 34 | 25
Oc1ccc(N=Nc2n[nH]c(-c3ccc(Br)cc3)n2)cc1 | nt | nt | 0 | nt | 11 | nt | nt
C=CCc1cccc(/C=N/NC(=O)C(C)Nc2ccc(C)cc2)c1O (stereo not given) | 12 | 21 | 44 | 14 | 10 | 37 | nt
Nc1cc(-c2cccc(Br)c2)nn1Cc1ccccc1 | 34 | 46* | -13 | 20 | 45 | 18 | 18
CCc1cc2c3c(c(=O)oc2cc1O)CCCC3 | 39 | 41* | 1 | 24 | -1 | 39 | 12

Screening results (PubChem)
